# Screens (PubChem)
# An excerpt weighted towards active compounds, which were near 1.9% of everything screened.
# GLD-1 TGE inh = GLD-1-TGE RNA interaction inhibition (C. elegans). 320,000 tested, 0.44% active. inhibition, % at 5.96 µM. Q17339. purified GLD-1 + fluorescein TGE RNA, fluorescence polarization;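 active means percent inhibition above a per-plate cutoff, the plate mean of test compounds plus 3 SD, cut at about 30% in these data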;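 further: 0% = DMSO wells with GLD-1 and probe and 100% = wells lacking GLD-1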
# Bcl-xL primary = blocks human Bcl-xL binding to Bim BH3 peptide. Q07817. GST-Bcl-xL / FITC-Bim BH3 peptide fluorescence polarization. inhibition, % at 10.9 µM. 320,000 tested, 0.7% active;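 active means inhibition above the mean of all tested compounds plus 3 SD, cutoff set per campaign, cut at about 30% in these data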;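 further: 0% = DMSO wells and 100% = unlabeled Bim-BH3 peptide competitor; inhibitors lower millipolarization by displacing the labeled peptide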
# Target sequence (Q07817 whole entry, looked up): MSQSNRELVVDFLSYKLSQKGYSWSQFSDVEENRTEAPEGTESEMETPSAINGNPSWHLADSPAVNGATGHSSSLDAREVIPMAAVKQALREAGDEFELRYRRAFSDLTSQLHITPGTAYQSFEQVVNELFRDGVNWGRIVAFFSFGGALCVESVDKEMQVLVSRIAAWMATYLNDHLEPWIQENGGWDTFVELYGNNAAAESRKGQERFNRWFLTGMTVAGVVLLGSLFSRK
# MCL1-BIM inh = inhibitors of human MCL1 binding to BIM-BH3 peptide | GST-MCL1 / FITC-Bim-BH3 fluorescence polarization | inhibition, % at 10.9 µM | 320,000 tested, 0.68% active | AID 2057;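 active means inhibition above the mean inhibition of all tested compounds plus 3 SD, set per campaign, cut at about 40% in these data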;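 further: 0% = DMSO wells and 100% = unlabeled Bim-BH3 peptide control; higher means more loss of mP so more displacement of Bim peptide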
# Target sequence (Q07820 whole entry, looked up): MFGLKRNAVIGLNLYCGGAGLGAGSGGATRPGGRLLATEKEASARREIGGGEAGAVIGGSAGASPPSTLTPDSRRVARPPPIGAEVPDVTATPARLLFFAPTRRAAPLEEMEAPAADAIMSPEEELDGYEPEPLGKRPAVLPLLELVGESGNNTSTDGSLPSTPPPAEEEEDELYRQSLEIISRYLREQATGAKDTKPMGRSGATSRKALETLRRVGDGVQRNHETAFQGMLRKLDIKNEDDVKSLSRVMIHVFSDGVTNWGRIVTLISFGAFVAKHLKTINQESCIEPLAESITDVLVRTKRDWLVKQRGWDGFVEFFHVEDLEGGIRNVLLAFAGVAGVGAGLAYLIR
# Yeast superoxide = caloric restriction mimetics inhibiting age-related superoxide in yeast | S. cerevisiae aged cells, superoxide DHE fluorescence; stronger effect = lower value | 330,000 tested, 0.18% active | AID 2690 | superoxide response (% of plate mean), % at 10 µM;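 active means superoxide response under a set limit, about three screen SD below normal, cut at about 65% in these data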;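 further: yeast aged for seven days with compound at 30 °C before DHE staining; 100% = average MFI of all compound-treated wells on the plate with controls excluded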
# LANA-H2B inh = blocks KSHV LANA binding to histone H2A/H2B | Q9QR71 | cell-free LANA-H2A/H2B peptide, fluorescence polarization | inhibition, % (no concentration beside the values) | 320,000 tested, 0.6% active | AID 2629; in the data active means inhibition mostly above about 10%, no sharp cut-off; inactive means mostly below about 6.7%
# MEX-5 binding = C. elegans MEX-5 TCR-2 RNA binding activity. Q9XUB2. MEX-5/FITC-TCR2 RNA binding, fluorescence polarization; stronger effect = lower value. activity score (negative = inhibition of binding), % at 10 µM. 300,000 tested, 0.38% active;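 active means inhibition past about -25% in most replicates, and total fluorescence under double the plate's negative control median, limit read from the data; inconclusive means replicates evenly split on the limit, or fluorescence at least double controls; inactive means too little inhibition in most replicates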;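 further: 0% = DMSO and -100% = 5 µM competing unlabeled TCR2 RNA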
# * marks the source's active call; other numbers are inactive results; ? = inconclusive; · = not tested or not shown; ! = a repeat was not active.
SMILES,GLD-1 TGE inh,Bcl-xL primary,MCL1-BIM inh,Yeast superoxide,LANA-H2B inh,MEX-5 binding
CCN(CC)C(=O)c1ccc2c(c1)C1C=CCC1C(C(=O)O)N2 (configuration not stated),·,·,·,96.1,0.3,-55.7*
O=c1[nH]c(=O)n(CC2CCCO2)c(O)c1/C=C1\C=Nc2ccccc21 (configuration not stated),-18.3,-14.3,-22.5,112.1,2.7,-35.7*!
O=C(N/N=C/c1c(O)n(C2CCCCC2)c(=S)[nH]c1=O)c1ccccc1,-5.2,0.2,10.1,167.3,-3.8,-5.1
O=[N+]([O-])c1ccc(Cl)c(Cl)c1Cl,1.8,-1.6,-1.4,83.2,23.5*,·
CN1CCN(c2ncnc3c2cnn3C)CC1,11.2,39.0*,29.9,107.2,-0.9,·
COP(=S)(OC)SCN1C(=O)c2ccccc2C1=O,4.0,9.3,3.0,107.7,23.3*,-1.4
Cn1c(O)c(/C=C/C=Nc2ccccc2)c(=O)n(C)c1=S,-61.4,54.9*,-24.8,108.2,-5.0,-0.8
O=c1[nH]c(=O)n(Cc2ccccc2)c(O)c1/C=C1\C=Nc2ccccc21,-38.6,-27.1,-47.0,110.2,3.4,?
Fc1ccc(C(OCCN2CCCC2)c2ccc(Br)cc2)cc1 (configuration not stated),-0.3,-0.1,1.0,100.3,12.5*,1.9
Clc1ccc(CCC(Cn2ccnc2)Sc2c(Cl)cccc2Cl)cc1 (configuration not stated),-3.4,-2.6,-6.0,118.8,-0.6,·
O=C(N/N=C/C1C(=O)NC(=S)N(c2ccccc2)C1=O)c1cc(Br)c(O)c(Br)c1 (configuration not stated),-5.5,3.3,8.6,104.1,3.8,-79.5*
Nc1ncc([N+](=O)[O-])s1,0.9,10.3,11.4,99.2,-27.6,·
COC(=O)C1=C(c2cccc(OCc3ccccc3)c2)C[C@@H]2CC[C@H]1N2C(=O)NCc1ccc2[nH]ccc2c1,-0.4,0.9,-5.5,87.0,-2.2,·
COC(=O)C1=C(c2ccc(OC(F)(F)F)cc2)C[C@@H]2CC[C@H]1N2C(=O)N1CCOCC1,0.8,3.8,3.4,98.7,-8.0,·
COc1ccc(-n2c(O)c(/C=C3\C=Nc4ccc(Br)cc43)c(=O)[nH]c2=O)cc1,-31.8,-13.3,-22.8,107.2,13.0*,?
Cc1cc(Cl)ccc1OCCCC(=O)NCc1cccs1,-4.0,6.4,-0.3,85.7,-5.2,-2.6
CCc1cc2c(N3CCN(C)CC3)ncnc2s1,-2.1,4.2,-3.2,117.8,5.0,-0.4
Nc1cc(N2CCNCC2)c([N+](=O)[O-])cc1Cl,-10.4,0.9,1.6,98.1,5.2,-2.6
COc1ccc(-n2c(O)c(/C=C3\C=Nc4ccc(Br)cc43)c(=O)[nH]c2=O)c(OC)c1,-17.9,-13.1,-26.9,94.3,1.8,-7.2
CC(C(=O)c1c[nH]c2ccccc12)N1CCSCC1 (configuration not stated),-4.2,-0.3,-0.1,100.2,22.9*,-0.1
COc1ccc(C(c2ccc(OC)cc2)C(Cl)(Cl)Cl)cc1,2.5,4.5,-9.5,100.2,1.6,·
CN(C)[C@@H]1C(=O)C(C(N)=O)=C(O)[C@@]2(O)C(=O)C3=C(O)c4c(O)cccc4[C@@](C)(O)[C@H]3C[C@@H]12,14.5,43.1*,90.0*,108.2,8.8,-58.7*
O=c1[nH]c(=O)n(-c2ccc(F)cc2)c(O)c1/C=C1\C=Nc2ccccc21,-19.2,18.4,-10.9,111.1,10.6,-36.5*
c1ccc2c(c1)[nH]c1cnccc12,2.2,1.7,1.4,110.4,4.8,1.1
Cc1ccccc1-n1c(O)c(/C=C2/C(c3ccccc3)=Nc3ccccc32)c(=O)[nH]c1=O,-4.0,1.9,-9.1,97.6,-0.6,-2.2
SMILES,GLD-1 TGE inh,Bcl-xL primary,MCL1-BIM inh,Yeast superoxide,LANA-H2B inh,MEX-5 binding
CC(C)(C)OC(=O)c1c(N)n(Cc2ccco2)c2nc3ccccc3nc12,48.1*,53.5*,40.8*,130.4,-5.5,-7.6
O=C1NC(=O)N(Cc2ccccc2)C(=O)/C1=C\c1ccco1,-31.5,-13.1,-2.5,91.8,-3.3,-30.2*
O=[N+]([O-])c1cc(-c2ccc([As](=O)(O)O)cc2)ccc1[As](=O)(O)O,·,·,·,109.2,-0.3,-46.3*
COc1ccc(OC)c(N=Cc2c(O)n(Cc3ccccc3)c(=S)[nH]c2=O)c1,-4.7,-5.2,-10.6,113.6,-1.3,-47.0*
Cc1cc(OCCCC(=O)NCc2cccs2)ccc1Cl,7.2,4.4,5.3,88.2,23.3*,-2.0
COc1ccc(N=Nc2c(O)[nH]c(=S)[nH]c2=O)cc1,-84.6,-42.5,-87.8,100.5,-9.7,-0.5
Cc1cccc(-n2c(O)c(/C=C3/C(c4ccccc4)=Nc4ccccc43)c(=O)[nH]c2=O)c1,-8.9,-15.9,-25.2,96.6,85.6*,-4.1
COC12CCC3(CC1C(C)(O)C(C)(C)C)[C@H]1Cc4ccc(O)c5c4[C@@]3(CCN1CC1CC1)C2O5 (some centres not stated),-0.3,·,·,96.3,·,·
CSc1nc(N)c(N=Nc2ccc([As](=O)(O)O)cc2)c(=O)[nH]1,-1.8,9.6,8.1,148.5,-6.3,-33.5*
Oc1ccc2c3c1OC1c4oc5ccccc5c4C[C@@]4(O)[C@@H](C2)N(CC2CC2)CC[C@]314 (some centres not stated),0.3,·,·,83.1,·,·
N#C/C=C/C#N,4.9,5.5,-0.3,97.3,2.0,·
Cc1c2ccncc2c(C)c2c1[nH]c1ccccc12,-0.2,66.2*,88.2*,96.9,-28.1,-1.5
COc1ccc(N=Cc2c(O)n(Cc3ccccc3)c(=S)[nH]c2=O)c(OC)c1,4.5,7.2,3.9,88.5,-32.3,-57.5*
O=[N+]([O-])c1cc([As](=O)(O)c2ccc(O)c([N+](=O)[O-])c2)ccc1O,-2.9,2.7,4.5,115.3,-1.0,1.9
CC(=O)OC1C=CC2[C@H]3Cc4ccc(O)c5c4[C@@]2(CCN3C)C1O5 (some centres not stated),1.3,·,·,127.7,·,·
O=c1[nH]c(=O)n(-c2ccccc2F)c(O)c1/C=C1\C=Nc2ccccc21,-25.3,-22.9,-47.2,99.8,-2.9,5.5
COc1ccc(OC)c(N2C(=O)NC(=O)/C(=C\c3ccc([N+](=O)[O-])s3)C2=O)c1,-0.3,22.5,31.8,101.6,-7.2,-39.7*
COCCNC(=O)c1c(N)n(Cc2ccco2)c2nc3ccccc3nc12,8.1,13.3,16.8,103.6,-7.2,-1.5
Cc1ccc(N2C(=O)CC(=O)NC2=O)cc1Cl,-35.4,-25.7,-36.4,111.3,-5.4,8.0
O=C1NC(=O)N(c2ccccc2)C(=O)/C1=C\c1ccc([N+](=O)[O-])s1,-2.4,20.4,34.6,110.9,-2.8,·
COc1ccc2c3c1OC1[C@H](O)CCC4[C@@H](C2)N(C)CC[C@]314 (some centres not stated),5.6,·,·,98.3,·,·
